The source made the active and inactive calls. How the source made its calls: active means hit-call score of the fitted dose curve at least 0.9, where 1 is the maximum; inactive means score below 0.9.
Assay: ATG_SREBP_CIS: Attagene CIS-FACTORIAL HepG2 Assay for human Sterol Regulatory Element Binding (SREBP) (AID 2282962)
Details: HepG2 Attagene cis-factorial SREBP reporter, mRNA; actives raise or lower the signal
Protocol: ATG_CIS is a cell-based, multiplexed-readout assay that uses HepG2, a human liver cell line, with measurements taken at 24 hours after chemical dosing in a 24-well plate.ATG_SREBP_CIS is one of 52 assay component(s) measured or calculated from the ATG_CIS assay. It is designed to make measurements of mRNA induction, a form of inducible reporter, as detected with fluorescence intensity signals by Reverse transcription polymerase chain reaction (RT-PCR) and Capillary electrophoresis technology.Data from the assay component ATG_SREBP_CIS was analyzed into 1 assay endpoint. This assay endpoint, ATG_SREBP_CIS, was analyzed with bidirectional fitting relative to DMSO as the negative control and baseline of activity. Using a type of inducible reporter, measures of mRNA for gain or loss-of-signal activity can be used to understand the reporter gene at the transcription factor-level as they relate to the gene SREBF1. Furthermore, this assay endpoint can be referred to as a primary readout, because this assay has produced multiple assay endpoints where this one serves a reporter gene function. To generalize the intended target to other relatable targets, this assay endpoint is annotated to the dna binding intended target family, where the subfamily is basic helix-loop-helix leucine zipper.
Human liver HepG2 cells are transiently transfected with multiple reporter transcription units (MRTUs) in 6-well plates using FuGene 6 reagent (Roche; 3 ml FuGene/1 mg DNA). The MRTU constructs are regulated by a cis-regulating element (promoter). […] A major difference between the CIS and TRANS system is that in CIS activities of endogenous TFs are measured, whereas the TRANS assay evaluates changes in activities of exogenous, chimeric NR-Gal4 proteins. […] At the end of 24 hour incubation, total RNA was isolated using TriZol reagent (Invitrogen). The isolated RNA is then reverse-transcribed using oligo(dT) primer and Mo-MLV reverse transcriptase (Invitrogen) with DNAse I (Ambion) treatment for 30 min. The one-tenth of the produced cDNA was amplified by PCR using Taq DNA polymerase (Invitrogen) and two reporter sequence-specific primers. The PCR products were fluorescently labeled by primer extension with 6-arboxyfluorescein (6-FAM) 5'-labeled reporter sequence-specific primer (2 min at 95 C, 20 s at 68 C and 10 min at 72 C) and these products were digested with 5U of HpaI (New England Biolabs) for 2h at 37 C. The fragments were purified using Qiaquick PCR columns (Qiagen), analyzed on an ABI 3130xL genetic analyzer (Applied Biosystems) with peak positions identified by using a set of X-rhodamine (ROX)-labeled MapMarker1000 molecular weight standards (BioVentures). The raw capillary electrophoresis data was processed using Attagraph software (Attagene).

Row | SMILES | outcome | AC50
1 | CCCCOCCOCCSC#N | inactive | 
2 | O=C(O)CCCCCCCC(=O)O | inactive | 
3 | O=[N+]([O-])c1ccc(Nc2ccc(Nc3ccccc3)c(S(=O)(=O)O)c2)c([N+](=O)[O-])c1 | inactive | 
4 | CSc1nc(NC2CC2)nc(NC(C)(C)C)n1 | inactive | 
5 | CC[C@]12CCCN3CCc4c(n(c5ccccc45)[C@@](O)(C(=O)OC)C1)[C@@H]32 | inactive | 
6 | CNC(=O)Oc1ccc2c(c1)[C@]1(C)CCN(C)[C@@H]1N2C | inactive | 
7 | O=C(O)c1ccc([N+](=O)[O-])cc1 | inactive | 
8 | CCC/C=C/C=O | inactive | 
9 | CCCC(=O)c1cc(O)c(O)cc1O | inactive | 
10 | N#Cc1nc(Cl)c(Cl)c(Cl)c1Cl |  | 5.74 µM (active)
11 | CNC[C@H](O)c1cccc(O)c1 | inactive | 
12 | C=C(C)[C@@H]1CCC2=CC(=O)C[C@@H](C)[C@]2(C)C1 | inactive | 
13 | O=Nc1ccc(Nc2ccccc2)cc1 |  | 33.4 µM (active)
14 | Cc1ncc([N+](=O)[O-])n1C | inactive | 
15 | O=C1NC(=O)c2ccccc21 | inactive | 
16 | C=C(C)C(=O)O[C@H]1C[C@@H]2CC[C@@]1(C)C2(C)C |  | 175 µM (active)
17 | CC(C)(Oc1ccc(CCNC(=O)c2ccc(Cl)cc2)cc1)C(=O)O | inactive | 
18 | O=C(O)c1cccc(C(F)(F)F)c1 | inactive | 
19 | O=c1[nH]c(=O)n([C@H]2CCCO2)cc1F | inactive | 
20 | CC1(CO)CN(c2ccccc2)NC1=O (stereo not given) | inactive | 

Row | SMILES | outcome | AC50
21 | CCCc1c(OCCCOc2ccc(OCC(=O)O)cc2)ccc(C(C)=O)c1O | inactive | 
22 | CN(C)C(=N)N=C(N)N | inactive | 
23 | CCO[Si](CCCS)(OCC)OCC | inactive | 
24 | COc1cccc(OC)c1 | inactive | 
25 | CC(=O)O[C@H](CC(=O)[O-])C[N+](C)(C)C | inactive | 
26 | CC(C)=CCCC(C)=CCCC(C)=CCO |  | 41.4 µM (active)
27 | Cc1ccc(Nc2ccc(O)c3c2C(=O)c2ccccc2C3=O)cc1 | inactive | 
28 | CN(C)CCCN | inactive | 
29 | CC(C)=CCCC(C)CC=O (stereo not given) | inactive | 
30 | CC(C)Oc1ccccc1O | inactive | 
31 | O=C1c2ccccc2C(=O)N1SC1CCCCC1 | inactive | 
32 | C=C[Si](OCC)(OCC)OCC | inactive | 
33 | CC(C)(C)c1n[nH]c(=S)n(N)c1=O | inactive | 
34 | COc1c(Cl)c(Cl)c(Cl)c(Cl)c1Cl | inactive | 
35 | O=c1cc(-c2ccccc2)oc2cc(O)cc(O)c12 | inactive | 
36 | CCCCCCCCCCCCCC(=O)O |  | 54.9 µM (active)
37 | CCCCCCCCCCCCN |  | 18.1 µM (active)
38 | [Ca+2] | inactive | 
39 | O=C[C@H](O)[C@H](O)[C@H](O)CO | inactive | 
40 | CCCCCC(=O)OCCc1ccccc1 | inactive | 
